Laboratory results reported in PubChem BioAssay.
“And” between values parts separate entries of the source, which are not always exact repeats. Equal entries are not always repeated. The source made the active and inactive calls.

Experiments:
[1] = anti-His antibody binders, primary screen, artefact control for SMM control protein annotation, biochemical, small-molecule microarray, 635 nm fluorescence (AID 1128); settings: anti-His Alexa647 antibody binding, higher = more signal;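 note: score merges feature fluorescence with signal-to-noise for each printed compound spot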
[2] = system: Human papillomavirus type 1a E7 protein (residues 1-88); assay: HPV1a E7 small-molecule binders, primary screen, biochemical, small-molecule microarray, residues 1-88, 635 nm (AID 1129); settings: small-molecule microarray binding, fluorescence 635 nm; higher = more signal
[3] = molecular target: Focal adhesion kinase 1 (Homo sapiens) (UniProt Q05397); assay: small-molecule microarray binders of FAK, primary screen, biochemical, 635/667 nm fluorescence, BSA, DTT (AID 1130); settings: PTK2 binding, 635 nm fluorescence, higher = more signal;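 note: composite of spot emission at 667 nm and signal to noise over triplicate slides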
[4] = system: Fibrinogen (Alexa647-labelled); assay: fibrinogen binders on compound microarrays, profiling panel, artefact control for SMM control-protein annotation, biochemical, small-molecule microarray, 635/667 nm fluorescence (AID 1131); settings: fibrinogen-A647 binding fluorescence, higher = more signal;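 note: z-score merges 667 nm fluorescence with per-spot signal-to-noise over triplicate slides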
[5] = molecular target: Follistatin (Homo sapiens) (UniProt P19883); assay: follistatin binders on small-molecule microarrays, primary screen, biochemical, small-molecule microarray, 635/667 nm fluorescence (AID 1132); settings: FST binding, 635 nm fluorescence, higher = more signal
[6] = molecular target: Fibroblast growth factor 2 (Homo sapiens) (UniProt P09038); assay: FGF2 binders on small-molecule microarrays, primary screen, biochemical, small-molecule microarray, 635/667 nm fluorescence (AID 1133); settings: small-molecule microarray binding, FGF2, fluorescence 635/667; higher = more signal
[7] = mitochondrial membrane potential change in A549 cells, profiling panel, cell-based, JC-1 fluorescence, basal, 24 h, 100 nL (AID 1138); settings: higher = more signal;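 note: A549 lung adenocarcinoma cells under basal conditions with no added stimulus; test concentration not given here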
Lefty1 = Lefty1 binders on small-molecule microarrays, primary screen, biochemical, small-molecule microarray, 635/667 nm fluorescence (AID 1139); settings: small-molecule microarray binding, fluorescence 635/667; higher = more signal
[8] = system: wheat germ agglutinin (Triticum aestivum), Alexa647-labelled; assay: wheat germ agglutinin binders on compound microarrays, profiling panel, artefact control for SMM control-protein annotation, biochemical, small-molecule microarray, 635/667 nm fluorescence (AID 1140); settings: WGA-A647 binding, 635 nm fluorescence, higher = more signal;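 note: score merges 667 nm feature emission with signal to noise over triplicate slides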
[9] = molecular target: Luciferin 4-monooxygenase (Photinus pyralis) (UniProt P08659); assay: firefly luciferase enzyme inhibitors, primary screen, biochemical, luminescence, purified enzyme, 2006 set (AID 1141); settings: SteadyGlo luminescence, 30 min, higher = more signal, called active from +8 up or from −8 down;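 note: cell-free assay with purified firefly luciferase at 100 ng per well in PBS; test concentration not given here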
Sequence of Luciferin 4-monooxygenase (Photinus pyralis) (P08659 whole entry, looked up): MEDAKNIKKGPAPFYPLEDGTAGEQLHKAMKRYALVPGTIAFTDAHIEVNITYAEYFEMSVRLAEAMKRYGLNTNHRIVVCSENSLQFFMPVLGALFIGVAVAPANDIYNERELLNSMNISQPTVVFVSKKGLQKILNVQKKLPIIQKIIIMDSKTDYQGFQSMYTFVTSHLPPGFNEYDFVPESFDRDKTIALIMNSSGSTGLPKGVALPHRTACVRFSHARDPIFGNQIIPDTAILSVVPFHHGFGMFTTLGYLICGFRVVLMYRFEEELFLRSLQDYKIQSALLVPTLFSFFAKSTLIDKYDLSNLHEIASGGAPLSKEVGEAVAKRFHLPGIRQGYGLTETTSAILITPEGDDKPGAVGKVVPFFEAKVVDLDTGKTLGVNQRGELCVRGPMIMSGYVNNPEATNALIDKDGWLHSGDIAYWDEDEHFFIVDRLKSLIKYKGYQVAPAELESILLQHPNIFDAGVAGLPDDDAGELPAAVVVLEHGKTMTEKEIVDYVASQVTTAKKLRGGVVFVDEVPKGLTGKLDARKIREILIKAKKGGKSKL

Sequence of Fibroblast growth factor 2 (Homo sapiens) (P09038 whole entry, looked up): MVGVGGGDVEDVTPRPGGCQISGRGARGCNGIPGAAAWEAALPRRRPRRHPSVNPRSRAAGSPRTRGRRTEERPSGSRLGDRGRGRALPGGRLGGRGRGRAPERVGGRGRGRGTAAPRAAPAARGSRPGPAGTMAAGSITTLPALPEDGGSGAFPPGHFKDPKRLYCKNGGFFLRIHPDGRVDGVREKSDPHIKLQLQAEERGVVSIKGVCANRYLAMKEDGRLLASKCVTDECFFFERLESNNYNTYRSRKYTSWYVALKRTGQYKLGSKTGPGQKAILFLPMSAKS
Sequence of Focal adhesion kinase 1 (Homo sapiens) (Q05397 whole entry, looked up): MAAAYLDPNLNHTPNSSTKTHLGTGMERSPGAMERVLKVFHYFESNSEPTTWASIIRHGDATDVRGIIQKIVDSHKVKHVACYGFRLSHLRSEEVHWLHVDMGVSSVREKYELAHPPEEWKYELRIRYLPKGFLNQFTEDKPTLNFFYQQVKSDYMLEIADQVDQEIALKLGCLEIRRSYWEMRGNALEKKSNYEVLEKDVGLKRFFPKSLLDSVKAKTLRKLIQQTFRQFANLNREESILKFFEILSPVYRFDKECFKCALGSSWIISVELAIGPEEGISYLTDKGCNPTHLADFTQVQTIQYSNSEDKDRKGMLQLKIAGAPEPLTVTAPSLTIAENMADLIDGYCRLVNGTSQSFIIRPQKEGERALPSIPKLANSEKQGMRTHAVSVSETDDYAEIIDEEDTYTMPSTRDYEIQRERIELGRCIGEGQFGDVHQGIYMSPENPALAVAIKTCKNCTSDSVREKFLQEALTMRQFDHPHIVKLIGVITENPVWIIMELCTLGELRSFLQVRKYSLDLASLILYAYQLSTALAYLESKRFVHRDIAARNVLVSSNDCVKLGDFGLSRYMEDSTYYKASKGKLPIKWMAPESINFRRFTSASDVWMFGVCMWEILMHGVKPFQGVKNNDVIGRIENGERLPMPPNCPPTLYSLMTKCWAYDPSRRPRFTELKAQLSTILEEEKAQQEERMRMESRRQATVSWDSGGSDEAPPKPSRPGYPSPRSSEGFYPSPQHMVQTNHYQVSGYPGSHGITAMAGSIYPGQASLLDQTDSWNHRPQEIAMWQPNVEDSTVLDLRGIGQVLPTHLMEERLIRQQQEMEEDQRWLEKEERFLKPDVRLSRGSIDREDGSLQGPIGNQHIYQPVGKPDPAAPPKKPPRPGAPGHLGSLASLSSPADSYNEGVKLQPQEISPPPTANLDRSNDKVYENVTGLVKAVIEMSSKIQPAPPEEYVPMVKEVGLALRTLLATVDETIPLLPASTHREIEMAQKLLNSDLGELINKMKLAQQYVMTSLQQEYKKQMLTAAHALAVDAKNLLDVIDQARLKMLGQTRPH
Sequence of Follistatin (Homo sapiens) (P19883 whole entry, looked up): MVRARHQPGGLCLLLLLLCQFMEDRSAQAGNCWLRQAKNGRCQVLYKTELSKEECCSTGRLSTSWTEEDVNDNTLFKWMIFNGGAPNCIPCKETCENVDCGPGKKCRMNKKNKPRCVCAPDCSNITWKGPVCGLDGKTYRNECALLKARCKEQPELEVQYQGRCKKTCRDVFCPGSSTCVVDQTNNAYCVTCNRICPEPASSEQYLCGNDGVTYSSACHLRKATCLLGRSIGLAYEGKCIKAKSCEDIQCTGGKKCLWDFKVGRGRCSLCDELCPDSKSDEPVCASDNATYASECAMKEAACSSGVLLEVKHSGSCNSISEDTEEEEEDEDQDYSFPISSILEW

Row | Structure (SMILES) | composite z-score [1] | composite z-score [2] | composite z-score [3] | composite z-score [4] | composite z-score [5] | composite z-score [6] | z-score [7] | composite z-score (Lefty1) | composite z-score [8] | z-score [9]
1 | C=CCN(C(=O)C1N(C(C)(C)CO)C(=O)C2C(C(=O)O)C3C=CC21O3)C(C)(C)C (stereo not given) | -0.574 and -1.26 | -0.937 and -0.349 | -0.892 and -0.328 | -2.12 and 0.119 | -1.98 and -1.82 | -2.47 and -2.04 | -0.377 and 0.637 | -2.81 and -2.22 | -1.64 and 0.157 | 0.0864 (inactive) and -0.639 (inactive)
2 | CC(C)=CCCC(C)=CCON=C1C[C@@H](O)[C@@H](O)[C@@H]2[C@@H]3C(=O)N([C@@H](C)c4ccccc4)C(=O)[C@@H]3CC[C@H]12 | 0.798 | 1.01 | 0.89 | 0.558 | 0.676 | 0.364 | 0.824 | 0.581 | 0.324 | -0.677 (inactive)
3 | C[C@@H]1CC[C@H]2C(=O)O[C@H](CN=[N+]=[N-])CN2[C@H]1c1ccc(Br)cc1 | 0.755 and 0.806 | -0.841 and -0.245 | 0.073 and 0.0778 | 0.142 and 0.149 | 0.506 and -0.488 | 0.0443 and -0.132 | 0.703 and 0.206 | 0.212 and 0.0831 | -0.276 and -0.0024 | 0.788 (inactive) and -1.42 (inactive)
4 | C=CCN(C(=O)C(c1cccs1)N(C(=O)/C=C\C(=O)O)c1c(Cl)cccc1CO)c1ccc(OC)cc1 (stereo not given) | -1.78 and -1.48 | -1.15 and -0.74 | -0.93 and -0.641 | -1.13 and -0.594 | -2.61 and -1.19 | -2.55 and -1.44 | 1.26 and 1.98 | -2.98 and -2.04 | -0.55 and 0.213 | -1.47 (inactive) and -1.26 (inactive)
5 | C=CCN(CCCCC)C(=O)C1N(CCOCCO)C(=O)C2C(C(=O)O)C3C=CC21O3 (stereo not given) | -0.749 and -1.54 | -1.08 and -0.838 | -0.527 and -1.09 | -1.97 and -0.97 | -0.98 and -2.75 | -2.29 and -2.04 | 0.586 and -0.536 | -1.41 and -1.91 | -1.19 and -2.06 | 0.171 (inactive) and 0.472 (inactive)
6 | C=CCN(Cc1ccccc1)C(=O)C1N(C(C)(C)CO)C(=O)C2C(C(=O)O)C3C=CC21O3 (stereo not given) | -1.67 and -0.97 | -1.24 and -0.825 | -0.571 and -1.31 | -2.5 and -2.76 | -2.21 and -1.21 | -1.48 and -2.77 | -0.188 and -0.414 | -2.57 and -1.65 | -1.76 and -0.466 | 0.519 (inactive) and 1.45 (inactive)
7 | C=CCN(CCCC)C(=O)C1N(C(C)(C)CO)C(=O)C2C(C(=O)O)C3C=CC21O3 (stereo not given) | -0.767 and -0.57 | -1.26 and -1.35 | -0.909 and -1.23 | -4.07 and -1.59 | -2.17 and -2.38 | -1.42 and -1.18 | -0.628 and -0.501 | -1.93 and -1.64 | -0.788 and -0.799 | 1.12 (inactive) and 0.853 (inactive)
8 | CO[C@H]1COC(=O)[C@H](C)NC(=O)CC=C[C@@H](C)[C@H](OC)COC(=O)CC=C[C@@H]1C | -0.284 | -1.4 | -0.348 | -1.86 | 1.28 | 1.71 | 0.106 | 1.62 | -0.655 | -0.885 (inactive)
9 | CO[C@H]1COC(=O)CC=C[C@@H](C)COC(=O)[C@@H](OCc2ccccc2)C=C[C@@H]1C | 0.563 | -1.07 | -0.279 | -1.44 | 1.47 | 1.74 | 1.8 | 1.65 | -1.13 | -0.917 (inactive)
10 | C=C[C@@H](C)[C@@H](O)c1ccc(O)c2ccccc12 | -0.46 and 0.408 | -1.07 and -0.498 | -0.221 and -0.422 | -1.54 and 0.509 | 0.105 and 0.431 | -0.162 and -0.329 | 0.287 and -0.728 | -0.863 and -0.286 | -1.19 and 0.506 | -1.48 (inactive) and -0.181 (inactive)
11 | CC(CO)N1C(=O)[C@@H]2C3C(=O)OCCC=C[C@H]3OC23C=CCN(C(C)(C)C)C(=O)[C@@H]13 (stereo not given in full) | -2.03 and 0.11 | -1.08 and -0.0333 | -0.0802 and -0.371 | -1.65 and -0.445 | -1.1 and -0.0304 | -0.325 and -0.263 | -0.619 and -0.394 | -1.08 and 0.542 | -2.85 and 0.0101 | -0.685 (inactive) and -0.146 (inactive)
12 | C=CCN(CCCCC)C(=O)C1N(c2ccc(CCO)cc2)C(=O)C2C(C(=O)O)C3C=CC21O3 (stereo not given) | -1.26 and -0.352 | -1.44 and -0.943 | -0.886 and -0.776 | -0.916 and -0.657 | -0.974 and -0.877 | -0.989 and -0.883 | 0.157 and -0.0775 | -1.47 and -0.885 | 0.961 and -0.241 | -0.929 (inactive) and -0.832 (inactive)
13 | COC(=O)C1=C(C)N(Cc2ccccc2)[C@]23O[C@](C(=O)OC)(C(=O)N2[C@@H]1c1ccccc1)[C@@H](C(=O)OC)[C@H]3C(=O)OC | 0.297 and 1.07 | -0.813 and 0.143 | -0.277 and 0.2 | -2.79 and -0.188 | -0.998 and 0.452 | -0.179 and 0.403 | 0.604 and 0.301 | -0.625 and 0.747 | 0.753 and -0.487 | -0.781 (inactive) and -1.8 (inactive)
14 | COC(=O)C1=C(C)N(Cc2ccccc2)C2=C(C(C)=O)C[C@@](O)(C(=O)OC)C(=O)N2[C@@H]1c1ccccc1 | 1.23 and -0.0396 | 0.5 and 0.2 | 0.271 and -0.209 | -0.378 and 1.02 | 0.247 and 0.12 | 1.55 and 0.0618 | 1.18 and 1.72 | 1.18 and 0.158 | -0.48 and 0.228 | -0.458 (inactive) and -1.7 (inactive)
